In PubChem BioAssay:
For some of these results: Measured potencies and affinities stand elsewhere. Calls of active or inactive are those of the source.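 How the source made its calls, unless noted: active means calcium signal cut by more than 3 SD below the full-agonist control yet still positive, in both repeats and the earlier primary screen; inactive means the rest.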

How the values were obtained:
[1] = system: TRPC4 beta (transient receptor potential cation channel C4), mouse; assay: activators of mouse TRPC4 channel, confirmation, cell-based, Fluo4 calcium, HEK293 TRPC4beta/mu-opioid, duplicates, 10 µM (AID 2426;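 active means fluorescence ratio normalized to control raised more than 50% in primary screen plus both repeat runs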); details: Fluo4 calcium fluorescence, at 10 µM; hits give high values
[2] = system: transient receptor potential cation channel C4 beta (TRPC4), mouse; assay: activators of mouse TRPC4 channel, confirmation, cell-based, second round, Fluo4, HEK293 TRPC4beta/mu-opioid, 1 µM (AID 2461;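 active means primary screen active and over 50% activation in each of two duplicate runs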); details: Fluo4 calcium fluorescence, at 1 µM; hits give high values
[3] = system: TRPC4 (transient receptor potential cation channel C4 beta), mouse; assay: positive allosteric modulators of mouse TRPC4, confirmation, cell-based, second round, Fluo-4, HEK293 TRPC4beta/mu-opioid, 1 µM (AID 2554;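 active means primary screen hit whose fluorescence ratio, in both repeats, exceeds the weak agonist control mean by 3 SD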); details: DAMGO EC20, Fluo-4 calcium flux, at 1 µM; hits give high values
[4] = system: TRPC4 beta (transient receptor potential cation channel C4), mouse; assay: positive allosteric modulators of mouse TRPC4, confirmation, cell-based, Fluo-4, HEK293 TRPC4beta/mu-opioid (AID 2555;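 active means primary screen hit whose calcium fluorescence ratio, in both repeats, exceeds the weak agonist control mean by 3 SD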); details: DAMGO EC20, Fluo-4 calcium flux, at 10 µM; hits give high values
[5] = target: Short transient receptor potential channel 4 (Mus musculus) (UniProt Q9QUQ5); assay: inhibitors of mouse TRPC4 channel, confirmation, cell-based, Fluo4, HEK293 TRPC4beta/mu-opioid (AID 2636); details: DAMGO, Fluo4 calcium flux, at 10 µM; hits give high values
[6] = target: Short transient receptor potential channel 4 (Mus musculus) (UniProt Q9QUQ5); assay: inhibitors of mouse TRPC4 channel, confirmation, cell-based, second round, Fluo4, HEK293 TRPC4beta/mu-opioid, 1 µM (AID 2637;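 active means calcium signal ratio cut to more than 3 SD under the fully stimulated control mean yet still positive, in both repeats and the primary screen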); details: Fluo4 calcium flux, DAMGO, at 1 µM; hits give high values
[7] = target: Short transient receptor potential channel 4 (Mus musculus) (UniProt Q9QUQ5); assay: mouse TRPC4 channel activators, dose response, cell-based, HEK293 TRPC4/mu-opioid, Fluo-4 calcium (AID 434937;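 active means primary screen activator hit with a dose response curve and TRPC4 channel activation at any tested dose; inactive means no activation, no dose response, or not a primary hit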)
[8] = target: Short transient receptor potential channel 4 (Mus musculus) (UniProt Q9QUQ5); assay: TRPC4 positive allosteric modulators, dose response, cell-based, HEK293 TRPC4/mu-opioid, Fluo-4 calcium, EC20 DAMGO (AID 434941;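 active means earlier screen potentiator hit that boosts the TRPC4 ion channel at some dose, with a dose response; inactive means no potentiation, no dose response, or not a prior hit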;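 further: calcium entry triggered by an EC20 dose of DAMGO at the co-expressed mu-opioid receptor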)
[9] = target: Short transient receptor potential channel 4 (Mus musculus) (UniProt Q9QUQ5); assay: mouse TRPC4 channel inhibitors, dose response, cell-based, HEK293 TRPC4/mu-opioid, Fluo-4 calcium (AID 434942;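 active means primary screen inhibitor hit that blocks the TRPC4 channel at some tested dose, yielding a dose curve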)
[10] = target: Short transient receptor potential channel 6 (Mus musculus) (UniProt Q61143); assay: inhibition of mouse TRPC6 channel, confirmation, selectivity assay for TRPC4 inhibitor project, cell-based, HEK293, membrane potential dye, duplicate (AID 434948;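 active means active in primary screen and both duplicates, each dropping signal beyond three positive-control SD with fluorescence still positive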); details: HEK293 TRPC6, membrane potential dye fluorescence, at 10 µM, stimulated with maximal-effect acetylcholine; hits give high values
[11] = target: Short transient receptor potential channel 6 (Mus musculus) (UniProt Q61143); assay: activation of mouse TRPC6 channel, confirmation, selectivity assay for TRPC4 activator project, cell-based, HEK293, membrane potential dye, duplicate (AID 434950;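 active means membrane potential signal rise above negative control mean plus 3 SD in both duplicates, also active in the earlier TRPC4 screen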;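 on activation: 0% = buffer only wells and 100% = acetylcholine maximal-effect wells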); details: HEK293 TRPC6, membrane potential fluorescence, at 10 µM; hits give high values
[12] = target: Short transient receptor potential channel 6 (Mus musculus) (UniProt Q61143); assay: TRPC6 potentiation by TRPC4 potentiator hits, confirmation, selectivity assay for TRPC4 potentiator project, HEK293 cells, membrane potential dye, duplicate (AID 434952;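 active means compound raising the membrane signal above positive-control mean plus 3 SD in both repeats, and a primary screen hit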); details: HEK293 TRPC6, membrane potential dye fluorescence, at 10 µM, maximal acetylcholine added after compound; hits give high values
[13] = target: Short transient receptor potential channel 4 (Mus musculus) (UniProt Q9QUQ5); assay: calcium flux activators in TRPC4/5HT1a cells, counter-screen for TRPC4 activator project, cell-based, second counter screen, HEK293 TRPC4/5HT1a, Fluo-4 (AID 434977;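 active means calcium signal rise above buffer-control mean plus 5 SD in both duplicates, and also a hit in the primary screen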); details: Fluo-4 calcium flux, at 10 µM; hits give high values
[14] = calcium flux inhibitors in TRPC4/5HT1a cells, confirmation, counter-screen for TRPC4 inhibitor project, cell-based, second counter screen, HEK293 TRPC4/5HT1a, Fluo-4 (AID 434978;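 active means primary screen active whose calcium signal fell more than 3 SD beyond the full-serotonin control mean in both duplicate plates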;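 further: serotonin given first at submaximal then at maximal dose after compound preincubation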); details: Fluo-4 calcium flux, at 10 µM, serotonin added to trigger calcium flux; hits give high values
[15] = system: TRPC4 (mouse), co-expressed with 5HT1a in HEK293; assay: calcium flux potentiators in TRPC4/5HT1a cells, confirmation, counter-screen for TRPC4 potentiator project, cell-based, second counter screen, HEK293 TRPC4/5HT1a, Fluo-4 (AID 434979;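 active means signal rise over 3 SD above mean of control wells given weak agonist, in both repeats and first screen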); details: Fluo-4 calcium flux, at 10 µM, serotonin added at its EC20 dose; hits give high values
[16] = calcium flux activation in mu-opioid HEK293 cells, confirmation, counter-screen for TRPC4 activator project, cell-based, HEK293 mu-opioid receptor line (AID 449723;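 active means hit in primary screen, with calcium signal over 5 SD above buffer well mean in both duplicates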;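 further: counter screen cells carry the mu-opioid receptor alone and lack TRPC4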); details: Fluo-4 calcium fluorescence, at 10 µM; hits give high values
[17] = calcium flux enhancement in mu-opioid HEK293 cells, confirmation, counter-screen for TRPC4 allosteric potentiator project, cell-based, HEK293 mu-opioid receptor line (AID 449724;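 active means calcium signal rise more than 3 SD above the low-dose agonist control mean, in both duplicate plates and the primary screen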); details: Fluo-4 calcium flux, at 10 µM, compound added before EC20 DAMGO stimulus; hits give high values

Short transient receptor potential channel 4 (Mus musculus), sequence (Q9QUQ5 whole entry, looked up): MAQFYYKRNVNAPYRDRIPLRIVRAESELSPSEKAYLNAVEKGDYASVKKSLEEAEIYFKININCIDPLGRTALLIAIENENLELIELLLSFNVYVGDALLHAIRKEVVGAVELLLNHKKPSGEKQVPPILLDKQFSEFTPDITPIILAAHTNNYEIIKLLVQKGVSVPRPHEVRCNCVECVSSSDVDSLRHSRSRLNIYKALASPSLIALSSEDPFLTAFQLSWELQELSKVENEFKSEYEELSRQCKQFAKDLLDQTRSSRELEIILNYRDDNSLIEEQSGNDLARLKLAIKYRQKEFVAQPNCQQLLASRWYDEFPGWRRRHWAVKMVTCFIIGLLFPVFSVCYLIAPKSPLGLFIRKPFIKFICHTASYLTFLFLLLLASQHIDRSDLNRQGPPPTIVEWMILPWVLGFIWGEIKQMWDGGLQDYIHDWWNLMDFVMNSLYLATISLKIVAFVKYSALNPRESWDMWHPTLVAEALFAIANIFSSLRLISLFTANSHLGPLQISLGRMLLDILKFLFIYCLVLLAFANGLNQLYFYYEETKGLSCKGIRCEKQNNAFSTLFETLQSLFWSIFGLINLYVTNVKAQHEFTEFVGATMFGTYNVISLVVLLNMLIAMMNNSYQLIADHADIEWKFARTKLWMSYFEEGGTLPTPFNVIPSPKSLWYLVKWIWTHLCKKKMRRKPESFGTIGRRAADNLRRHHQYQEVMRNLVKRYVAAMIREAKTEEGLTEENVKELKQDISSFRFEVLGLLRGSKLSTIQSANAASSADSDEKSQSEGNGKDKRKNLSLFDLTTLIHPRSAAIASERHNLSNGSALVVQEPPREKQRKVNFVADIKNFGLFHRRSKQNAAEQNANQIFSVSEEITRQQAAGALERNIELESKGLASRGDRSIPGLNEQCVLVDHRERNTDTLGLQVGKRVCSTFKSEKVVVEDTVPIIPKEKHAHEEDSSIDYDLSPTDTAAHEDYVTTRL
Short transient receptor potential channel 6 (Mus musculus), sequence (Q61143 whole entry, looked up): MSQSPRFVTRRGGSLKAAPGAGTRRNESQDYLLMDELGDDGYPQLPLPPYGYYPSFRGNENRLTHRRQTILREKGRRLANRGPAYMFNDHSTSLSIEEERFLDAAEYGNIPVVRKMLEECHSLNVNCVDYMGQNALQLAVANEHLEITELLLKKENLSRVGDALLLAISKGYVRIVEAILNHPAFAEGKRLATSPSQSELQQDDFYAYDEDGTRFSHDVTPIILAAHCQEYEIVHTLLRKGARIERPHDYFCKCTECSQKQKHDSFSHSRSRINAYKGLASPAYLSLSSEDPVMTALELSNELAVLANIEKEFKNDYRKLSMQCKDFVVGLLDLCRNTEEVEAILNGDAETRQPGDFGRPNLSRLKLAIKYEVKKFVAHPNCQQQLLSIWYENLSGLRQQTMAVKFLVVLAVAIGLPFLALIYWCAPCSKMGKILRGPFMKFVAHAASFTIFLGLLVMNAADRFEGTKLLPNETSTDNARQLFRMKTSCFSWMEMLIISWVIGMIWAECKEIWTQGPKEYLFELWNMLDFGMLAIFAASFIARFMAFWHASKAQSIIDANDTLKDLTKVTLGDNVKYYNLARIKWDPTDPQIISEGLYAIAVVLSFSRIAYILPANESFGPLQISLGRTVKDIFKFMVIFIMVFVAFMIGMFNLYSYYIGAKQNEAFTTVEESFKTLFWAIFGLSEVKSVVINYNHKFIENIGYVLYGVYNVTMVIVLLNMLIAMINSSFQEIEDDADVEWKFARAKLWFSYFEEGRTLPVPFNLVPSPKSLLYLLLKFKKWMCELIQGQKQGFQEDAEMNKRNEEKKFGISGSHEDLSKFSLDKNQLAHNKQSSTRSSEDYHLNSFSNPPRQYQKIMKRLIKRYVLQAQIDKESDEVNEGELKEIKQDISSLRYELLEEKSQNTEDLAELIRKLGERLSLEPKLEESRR

CN(CC(=O)Nc1sc2c(c1C#N)CCCCC2)Cc1nc2ccccc2c(=O)[nH]1
inactive: outcome [1] | outcome [2] | outcome [3] | outcome [4] | outcome [5] | outcome [6] | outcome [7] | outcome [8] | outcome [9] | outcome [10] | outcome [11] | outcome [12] | outcome [13] | outcome [14] | outcome [15] | outcome [16] | outcome [17]

COc1ccc(Cl)c2sc(N(CCN(C)C)C(=O)c3ccc4c(c3)OCCO4)nc12
active: potentiation [3] 9% | potentiation [4] 26%
inactive: outcome [1] | outcome [2] | outcome [5] | outcome [6] | outcome [7] | outcome [8] | outcome [9] | outcome [10] | outcome [11] | outcome [12] | outcome [13] | outcome [14] | outcome [15] | outcome [16] | outcome [17]

O=C(NN/C(=N/S(=O)(=O)c1ccc(Cl)cc1)c1ccccc1)c1cccc(Cl)c1
active: inhibition [5] 70%
inactive: outcome [1] | outcome [2] | outcome [3] | outcome [4] | outcome [6] | outcome [7] | outcome [8] | outcome [9] | outcome [10] | outcome [11] | outcome [12] | outcome [13] | outcome [14] | outcome [15] | outcome [16] | outcome [17]

CCOc1ccc2nc(N3CCCC(C(=O)NCC4CCCO4)C3)sc2c1 (stereo not drawn)
inactive: outcome [1] | outcome [2] | outcome [3] | outcome [4] | outcome [5] | outcome [6] | outcome [7] | outcome [8] | outcome [9] | outcome [10] | outcome [11] | outcome [12] | outcome [13] | outcome [14] | outcome [15] | outcome [16] | outcome [17]

CCCCn1c(N)c(N(CCOC)C(=O)c2ccc(-c3ccc(C(C)=O)cc3)o2)c(=O)[nH]c1=O
inactive: outcome [1] | outcome [2] | outcome [3] | outcome [4] | outcome [5] | outcome [6] | outcome [7] | outcome [8] | outcome [9] | outcome [10] | outcome [11] | outcome [12] | outcome [13] | outcome [14] | outcome [15] | outcome [16] | outcome [17]

Cc1cccc(NC(=O)CNC(=O)CN2C(=O)NC3(CCCCC3C)C2=O)c1C (stereo not drawn)
inactive: outcome [1] | outcome [2] | outcome [3] | outcome [4] | outcome [5] | outcome [6] | outcome [7] | outcome [8] | outcome [9] | outcome [10] | outcome [11] | outcome [12] | outcome [13] | outcome [14] | outcome [15] | outcome [16] | outcome [17]

CC(C)(C)C(=O)NCCCc1nc2ccccc2n1CCCOc1ccc(Cl)cc1
inactive: outcome [1] | outcome [2] | outcome [3] | outcome [4] | outcome [5] | outcome [6] | outcome [7] | outcome [8] | outcome [9] | outcome [10] | outcome [11] | outcome [12] | outcome [13] | outcome [14] | outcome [15] | outcome [16] | outcome [17]

O=C(CSCc1cccc(Cl)c1)N1CCN(Cc2ccc3c(c2)OCO3)CC1
inactive: outcome [1] | outcome [2] | outcome [3] | outcome [4] | outcome [5] | outcome [6] | outcome [7] | outcome [8] | outcome [9] | outcome [10] | outcome [11] | outcome [12] | outcome [13] | outcome [14] | outcome [15] | outcome [16] | outcome [17]

CCN(C(=O)c1cc2c(s1)-c1ccccc1OC2)c1cc(OC)ccc1OC
inactive: outcome [1] | outcome [2] | outcome [3] | outcome [4] | outcome [5] | outcome [6] | outcome [7] | outcome [8] | outcome [9] | outcome [10] | outcome [11] | outcome [12] | outcome [13] | outcome [14] | outcome [15] | outcome [16] | outcome [17]

COc1cccc(Oc2cncnc2-c2ccc(OC)cc2O)c1
inactive: outcome [1] | outcome [2] | outcome [3] | outcome [4] | outcome [5] | outcome [6] | outcome [7] | outcome [8] | outcome [9] | outcome [10] | outcome [11] | outcome [12] | outcome [13] | outcome [14] | outcome [15] | outcome [16] | outcome [17]

C=CCOc1ccc(Br)cc1/C=N/O
inactive: outcome [1] | outcome [2] | outcome [3] | outcome [4] | outcome [5] | outcome [6] | outcome [7] | outcome [8] | outcome [9] | outcome [10] | outcome [11] | outcome [12] | outcome [13] | outcome [14] | outcome [15] | outcome [16] | outcome [17]

COc1cc(/C=C2/SC(=O)NC2=O)ccc1OCc1ccccc1
inactive: outcome [1] | outcome [2] | outcome [3] | outcome [4] | outcome [5] | outcome [6] | outcome [7] | outcome [8] | outcome [9] | outcome [10] | outcome [11] | outcome [12] | outcome [13] | outcome [14] | outcome [15] | outcome [16] | outcome [17]

NC(=O)c1ccc(Oc2ccc3c(c2)CCC3)c([N+](=O)[O-])c1
active: potentiation [4] 42% | potentiation [15] 84.5%
inactive: outcome [1] | outcome [2] | outcome [3] | outcome [5] | outcome [6] | outcome [7] | outcome [8] | outcome [9] | outcome [10] | outcome [11] | outcome [12] | outcome [13] | outcome [14] | outcome [16] | outcome [17]

Cc1cc(OCC(=O)N2CCCC2)cc(C)c1Cl
active: activation [11] 38%
inactive: outcome [1] | outcome [2] | outcome [3] | outcome [4] | outcome [5] | outcome [6] | outcome [7] | outcome [8] | outcome [9] | outcome [10] | outcome [12] | outcome [13] | outcome [14] | outcome [15] | outcome [16] | outcome [17]
